Assay outcomes (PubChem)
TDP1 block = blocks human tyrosyl-DNA phosphodiesterase 1; Potency, µM (top dose mostly 130 µM), hits mostly inhibitors; AID 485290; recombinant TDP1, AlphaScreen DNA substrate cleavage; Q9NUW8; 350,000 tested, 0.28% active; further: nearly all actives have a fitted effect of over 40% in size
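Recombinant E. coli-expressed Tdp1 (1 nM) preincubated with compound 15 min at RT, then 5'-biotin/3'-phosphotyrosine-FITC DNA substrate (15 nM) added for 5 min. AlphaScreen beads (10 ug/ml) added, 10 min RT; tyrosine-FITC cleavage read as signal loss.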
TDP1 cell noCPT = qHTS for Inhibitors of human tyrosyl-DNA phosphodiesterase 1 (TDP1): qHTS in cells in absence of CPT; DT40 Tdp1-/- hTDP1 cells, no CPT, ATP luminescence, 48 h; Potency, µM (top dose mostly 46.2 µM), actives largely listed as inhibitors; 420,000 tested, 15% active; further: nearly all actives have a fitted effect of over 55% in size
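A cellular qHTS used chicken DT40 cells lacking endogenous Tdp1 but carrying stably transfected human TDP1. Compounds were applied without camptothecin, and cell growth kinetics were judged by ATP-dependent luminescence after ≥48 hr.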
PLK1 PBD inh = blocks phosphopeptide binding to human PLK1 polo-box domain | P53350 | Plk1 PBD binding of FITC phosphopeptide, fluorescence polarization | Potency, µM, hits mostly inhibitors | 360,000 tested, 2.8% active | AID 720504; further: series mostly up to about 57 µM; nearly all actives have a fitted effect of over 65% in size
Target sequence (P53350 whole entry, looked up, the tested form may be a part): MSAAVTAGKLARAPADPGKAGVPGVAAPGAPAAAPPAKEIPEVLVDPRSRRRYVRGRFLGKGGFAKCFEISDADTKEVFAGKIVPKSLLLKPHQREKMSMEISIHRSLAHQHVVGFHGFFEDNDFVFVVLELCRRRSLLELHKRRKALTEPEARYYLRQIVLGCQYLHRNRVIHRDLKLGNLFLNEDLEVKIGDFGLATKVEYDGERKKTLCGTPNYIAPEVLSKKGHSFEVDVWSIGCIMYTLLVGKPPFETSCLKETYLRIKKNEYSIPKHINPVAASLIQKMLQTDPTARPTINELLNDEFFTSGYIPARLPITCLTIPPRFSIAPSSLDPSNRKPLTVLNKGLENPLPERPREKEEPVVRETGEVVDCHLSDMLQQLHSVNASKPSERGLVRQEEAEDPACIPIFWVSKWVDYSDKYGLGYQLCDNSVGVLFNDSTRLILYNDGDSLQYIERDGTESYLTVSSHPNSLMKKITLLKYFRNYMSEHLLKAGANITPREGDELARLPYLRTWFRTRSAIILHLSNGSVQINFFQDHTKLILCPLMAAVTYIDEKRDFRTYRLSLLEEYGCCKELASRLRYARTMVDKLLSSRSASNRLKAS
KAT2A inh = blocks human GCN5L2 histone acetyltransferase; Q92830; GCN5L2 HAT assay, ThioGlo1 CoA-SH fluorescence; Potency, µM (highest dose often 58.9 µM), usual class: inhibitors; 390,000 tested, 0.21% active; AID 504327
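Enzyme at 20nM final was mixed with library compounds for 15 min at room temperature. Peptide H3(1-25) at 75uM, acetyl-CoA at 70uM and ThioGlo1 at 50uM were then added. Plates were read immediately and after 20 min (Ex340nm/Em540nm).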
DT40 TDP1 CPT = growth inhibition of DT40 Tdp1-/-;hTDP1 cells with camptothecin (screen for TDP1 inhibitors); chicken DT40 Tdp1-/-;hTDP1 cells + 20 nM CPT, ATP luminescence, 48 h; Potency, µM (highest dose often 46.2 µM), usual class: inhibitors; 420,000 tested, 12% active; AID 686979; further: nearly all actives have a fitted effect of over 55% in size
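Cell growth measured by CellTiter-Glo luminescence after a minimum 48 h, 37 C compound exposure with 20 nM CPT in Tdp1-knockout DT40 cells stably expressing hTDP1, seeded 400/well; qHTS titration format.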
VDR inhibitor = inhibitors of human vitamin D receptor | P11473 | VDR-SRC2-3 peptide fluorescence polarization, 2 h | Potency, µM, actives largely listed as inhibitors | 400,000 tested, 0.93% active | AID 504847
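Two reagent solutions held at 4 deg C in the dark were dispensed, compounds pinned at 23 nl, and the mixture incubated 2 h at room temperature. Read-out: fluorescence polarization of VDR–SRC2-3 peptide binding.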
Of the large screens only hits and unclear results are named; the others gave an inactive call. Most compounds without a hit are left out; they make up all but 18% or so of the library. The call rests on the fitted dose curve; in most records, active means well fitted curve in the direction sought with a large enough effect; inconclusive means small, poorly fitted or top-dose-only effect, or another doubt; inactive means no such curve, though single readings can be large; an effect the other way counts as inactive or inconclusive.

COCCOC(=O)C1=C(C)NC(C)=C(C(=O)OC/C=C/c2ccccc2)C1c1cccc([N+](=O)[O-])c1 (stereo not given)	TDP1 cell noCPT inconclusive, DT40 TDP1 CPT inconclusive (no result: PLK1 PBD inh)
COc1ccc(N2CC(C(=O)OCC(=O)c3ccc(C)cc3)CC2=O)cc1 (stereo not given)	none
CCNS(=O)(=O)c1cccc(C(=O)c2c(C)cc3ccccn23)c1	TDP1 cell noCPT 15µM, DT40 TDP1 CPT inconclusive
COc1cc(/C=C(\C#N)C(=O)NCC2CCCO2)ccc1OCCC(C)C (stereo not given)	TDP1 cell noCPT 16.4µM, DT40 TDP1 CPT 20.6µM
O=C(COC(=O)c1cnccn1)Nc1ccc(Cl)cn1	none
CCCC(=O)N=c1sc2c(OC)ccc(OC)c2n1C	none
Cc1ccc(C)c(C(O)c2ncc(-c3ccc(F)cc3)[nH]2)c1 (stereo not given)	TDP1 cell noCPT 15µM, DT40 TDP1 CPT 16µM (no result: TDP1 block, KAT2A inh, VDR inhibitor)
COC(=O)c1cc(NC(=O)Cc2ccc(OC)c(OC)c2)cc(C(=O)OC)c1	TDP1 cell noCPT inconclusive, PLK1 PBD inh 26.7µM, DT40 TDP1 CPT inconclusive, VDR inhibitor inconclusive
COc1cc(=O)n2c(c1C(=O)N(C)Cc1nonc1C)CCN(Cc1cccc(Cl)c1)CC2	none (no result: TDP1 block, PLK1 PBD inh, KAT2A inh, VDR inhibitor)
CCOC(=O)C1(CCOc2ccccc2)CCN(Cc2ccc(OC)c(COC)c2)CC1	TDP1 cell noCPT 18µM, KAT2A inh inconclusive, DT40 TDP1 CPT 18µM (no result: TDP1 block)
CCC1Oc2ccccc2N(CC(=O)NC2CCCCC2C)C1=O (stereo not given)	none
CC(C)=NNc1nc(-c2ccc([N+](=O)[O-])cc2)cs1	TDP1 cell noCPT 21µM, DT40 TDP1 CPT inconclusive
CN(Cc1cccs1)C(=O)c1cccc(S(=O)(=O)N2CCCCCC2)c1	none
COc1cc(C(=O)N=c2sc3c(C)ccc(OC)c3n2C)cc(OC)c1OC	TDP1 cell noCPT 5.2µM, DT40 TDP1 CPT 15µM (no result: TDP1 block)
COc1ccc(C=O)cc1COc1ccc([N+](=O)[O-])c(C)c1	TDP1 cell noCPT 20.6µM, DT40 TDP1 CPT 16.4µM
COc1ccccc1CNc1cc(-c2ccccc2)nc2nncn12	TDP1 cell noCPT 16µM, DT40 TDP1 CPT 23µM (no result: PLK1 PBD inh)
COCCN(C(=O)CC1C(=O)NCCN1Cc1ccc(-c2ccccc2)cc1)C(C)C (stereo not given)	none
CS(=O)(=O)N(CC(=O)O)Cc1cccc(CN(CC(=O)O)S(C)(=O)=O)c1	none (no result: TDP1 block)
C=CCn1c(C)cc(C(=O)COc2ncnc3sccc23)c1C	TDP1 cell noCPT 16µM, DT40 TDP1 CPT inconclusive
Cc1cc(C)cc(NC(=O)Nc2ccc3c(c2)N(C)C(=O)CS3)c1	TDP1 cell noCPT inconclusive, DT40 TDP1 CPT inconclusive
CN(C)Cc1c(-c2ccc(Cl)cc2)nc2ccc(Cl)cn12	TDP1 cell noCPT 13µM, DT40 TDP1 CPT inconclusive
CC(=O)NCCNc1ncnc2ccc(-c3ccccc3C#N)cc12	TDP1 cell noCPT inconclusive, DT40 TDP1 CPT inconclusive (no result: TDP1 block, PLK1 PBD inh)
Cc1cc(C(=O)OCC(=O)NC2CCCCC2C)c2ccccc2n1 (stereo not given)	none
CC1=C(C(=O)Nc2ccccc2C(=O)N2CCCCC2)SCCO1	none
COc1cc(NC(=O)c2cccs2)c(OC)cc1NC(=O)Cc1ccccc1	TDP1 cell noCPT 23µM, DT40 TDP1 CPT inconclusive
Cc1c(Br)c([N+](=O)[O-])nn1C(C)C(=O)N1CCc2ccccc2C1 (stereo not given)	none
COCCCNC(=O)CC1C[C@H](C(=O)N2CCOCC2)[C@@]2(C)c3[nH]c4ccccc4c3CCN2C1=O (stereo not given in full)	none
O=C(N/N=C/c1ccccn1)NC12CC3CC(CC(C3)C1)C2	none
Cc1ccc(O)c(NC(=O)c2cc([N+](=O)[O-])ccc2Cl)c1	TDP1 cell noCPT 21µM, DT40 TDP1 CPT inconclusive
O=C(NCCCN1CCCCCC1)c1ccc2c(Cl)c3c(nc2c1)CCCC3	none
COc1ccc(-c2cc(C(C)=O)c(C)n2CCC(=O)NC2CCCCC2)cc1	TDP1 cell noCPT inconclusive, DT40 TDP1 CPT 23µM (no result: PLK1 PBD inh)
Cc1cc(=O)[nH]c(SCC(=O)C23CC4CC(CC(C4)C2)C3)c1C#N	TDP1 cell noCPT 18µM, PLK1 PBD inh 24µM, DT40 TDP1 CPT 8.2µM, VDR inhibitor inconclusive
Cc1cc(NC(=O)CN2CCN(C)CC2)no1	TDP1 cell noCPT inconclusive, PLK1 PBD inh 12µM, DT40 TDP1 CPT inconclusive, VDR inhibitor inconclusive
COc1ccc(Cc2nc(-c3ccc(Cl)cc3)no2)cc1	none
CC1CN(C(=O)N2CCC(C(=O)NCc3ccccc3F)CC2)c2cc(Cl)ccc2O1 (stereo not given)	TDP1 cell noCPT 15µM, DT40 TDP1 CPT 21µM (no result: PLK1 PBD inh)
N#Cc1c(SCC(=O)Nc2cccc(C(F)(F)F)c2)sc2c(O)cc(=O)[nH]c12	PLK1 PBD inh 13µM, VDR inhibitor inconclusive
COCCCn1c(SCC(=O)Nc2ccccc2OC)nc2c(sc3ccccc32)c1=O	TDP1 cell noCPT 26µM, DT40 TDP1 CPT 23µM (no result: PLK1 PBD inh)
Cc1ccc(C(=O)Nc2ccncc2)cc1[N+](=O)[O-]	TDP1 cell noCPT 0.73µM, DT40 TDP1 CPT inconclusive, VDR inhibitor inconclusive
O=C(c1cc(-c2ccccc2)nc2ccccc12)N1CCN(c2ccccc2O)CC1	TDP1 cell noCPT 18.4µM, DT40 TDP1 CPT 16.4µM
O=C(COc1coc(CN2CCN(c3cccc(Cl)c3)CC2)cc1=O)NC1CCCC1	TDP1 cell noCPT 15µM, DT40 TDP1 CPT inconclusive
CCOc1ccc(CCN2C(=O)C(=O)N([C@@H](Cc3ccccc3)CN3CCC[C@H]3CN3C(=O)C(=O)NC[C@@H]3Cc3ccccc3)C[C@@H]2Cc2ccc(O)cc2)cc1	TDP1 cell noCPT inconclusive, DT40 TDP1 CPT inconclusive (no result: TDP1 block, KAT2A inh, VDR inhibitor)
CCOC(=O)C1=C(C)NC(C)=C(C(=O)OCC)C1C	VDR inhibitor inconclusive
Cc1cccc(CCn2c(=O)c3ccccc3n(Cc3ccccc3C)c2=O)c1	TDP1 cell noCPT 16.4µM, DT40 TDP1 CPT 14.6µM (no result: PLK1 PBD inh)
CCOC(=O)C(=Cc1ccc(-n2cncn2)cc1)C(=O)OCC	TDP1 cell noCPT 13µM, PLK1 PBD inh inconclusive, DT40 TDP1 CPT 12µM, VDR inhibitor 16µM
COc1ccc(CCN(C)Cc2cccc3ccccc23)cc1OC	DT40 TDP1 CPT inconclusive, VDR inhibitor inconclusive (no result: TDP1 block)
